# PPARg SRC1 recr: agonists of human PPARgamma SRC-1 coactivator recruitment; hit rate 0.41% among 200,000; activation, % at 8 µM; P37231; PPARgamma-SRC-1 coactivator recruitment biochemical assay; in the data active = activation above about 19%
# Target sequence (P37231 whole entry, looked up): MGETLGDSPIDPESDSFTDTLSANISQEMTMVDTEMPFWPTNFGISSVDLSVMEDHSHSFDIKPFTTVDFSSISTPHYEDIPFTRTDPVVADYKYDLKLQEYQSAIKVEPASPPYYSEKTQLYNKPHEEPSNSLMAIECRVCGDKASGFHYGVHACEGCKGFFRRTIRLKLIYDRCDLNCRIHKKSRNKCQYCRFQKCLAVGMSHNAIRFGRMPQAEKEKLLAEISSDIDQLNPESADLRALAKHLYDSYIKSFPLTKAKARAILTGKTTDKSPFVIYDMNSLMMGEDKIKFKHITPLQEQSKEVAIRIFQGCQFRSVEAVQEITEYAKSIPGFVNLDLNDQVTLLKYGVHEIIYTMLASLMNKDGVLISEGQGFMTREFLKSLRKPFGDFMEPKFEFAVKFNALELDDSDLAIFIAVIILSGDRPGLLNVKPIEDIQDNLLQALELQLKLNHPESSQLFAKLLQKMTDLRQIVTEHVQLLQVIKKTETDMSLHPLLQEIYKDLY
# PPARg SRC-3 ag: agonists of human PPARgamma SRC-3 coactivator recruitment; P37231; biochemical PPARgamma/SRC-3 coactivator recruitment assay; activation, % at 8 µM; hit rate 0.26% among 200,000; AID 731; in the data active = activation above about 23%
# SRC3 TRFRET art: flags TR-FRET format artefacts in PPARgamma SRC-3 recruitment agonist screen; hit rate 0.39% among 99,000; TR-FRET artefact counter-screen, PPARgamma/SRC-3 format; active compounds read high; TR-FRET ratio at 8 µM; AID 1048
# SRC2 TRFRET art: TR-FRET artefact, counter-screen to PPARgamma/SRC-2 agonist assay; active compounds read high; TR-FRET ratio at 8 µM; hit rate 0.4% among 200,000; AID 1049
# PPARg SRC-2 ag: promotes SRC-2 coactivator recruitment by human PPARgamma. P37231. PPARgamma LBD-SRC-2 recruitment, biochemical. activation, % at 8 µM. hit rate 0.34% among 200,000. AID 1032; in the data active = activation above about 22%
# SRC1 TRFRET art: TR-FRET artefact, counter-screen to PPARgamma/SRC-1 agonist assay; TR-FRET detection artefact counter-screen, emission ratio; active compounds read high; TR-FRET ratio at 8 µM; hit rate 0.34% among 99,000; AID 1051; in the data active = TR-FRET ratio above about 2300
# Numbers stand for hits; 0 = inactive; - = no result shown; + = active, no number. An excerpt weighted towards active compounds, which were near 0.9% of everything screened. Cut-off read from the data, not from the text of the source, unless noted: active = TR-FRET ratio above about 2000; inactive = the rest.
SMILES,PPARg SRC1 recr,PPARg SRC-3 ag,SRC3 TRFRET art,SRC2 TRFRET art,PPARg SRC-2 ag,SRC1 TRFRET art
COc1cccc(CN2CCNC(=O)C2CC(=O)NCCn2ccc3ccccc32)c1OC (stereo unspecified),0,0,0,0,0,0
COCCN(Cc1nc(C2(c3ccc(C)cc3)CCCC2)no1)C(C)C,0,0,0,0,0,0
COc1cc(/C=C(\C#N)C(=O)NC2CCCCC2)ccc1OCc1ccc(C(=O)O)cc1,0,0,0,0,0,0
N/C(=N\OC(=O)COc1ccc2ccccc2c1Br)c1ccccn1,0,0,0,1993,0,2360
O=c1c2cnn(-c3ccccc3)c2nc(-c2cccs2)n1-c1ccc(Cl)cc1,0,0,-,0,0,-
CCN(CC)S(=O)(=O)c1cc(NC(=O)c2ccc(Br)s2)ccc1C,0,0,0,0,0,2789
O=C(Nc1nc(-c2ccc(S(=O)(=O)N3CCCCCC3)cc2)cs1)c1cccs1,22,0,-,2280,0,-
O=C(CCSCc1ccccc1F)NCc1cccs1,0,0,0,0,0,0
Cn1cnnc1SCc1ccc(C(=O)N=Nc2c(O)n(C)c3ccccc23)cc1,0,0,0,0,23,0
O=C(Nc1nc(-c2cccs2)cs1)c1cccc(S(=O)(=O)N2CCCCCC2)c1,0,0,-,2098,0,-
CCCCOc1ccc(NC2=NC3(CCCC3)N=C(N)N2)cc1,0,0,-,2220,41,-
Cc1cc(NC(=O)c2cc(-c3cccs3)nc3ccccc23)no1,0,0,-,0,0,-
Cc1ccc(C2C(C#N)=C(N)SC(N)=C2C#N)o1,19,0,-,2112,23,-
Cc1ccc(C(=O)NC(=O)CSc2ncccc2C(=O)O)cc1,0,0,0,0,0,0
O=Cc1sc(N2CCOCC2)nc1-c1ccccc1,0,0,2197,0,0,0
Cc1nc2ccc(-c3nc4ccc(N)cc4[nH]3)cc2[nH]1,0,0,2163,0,0,0
CN(C)c1ccc(N=C/C=C2\N(C)c3ccccc3C2(C)C)cc1,0,28,-,0,0,-
O=C(COC(=O)c1cccc(S(=O)(=O)N2CCOCC2)c1)Nc1nc(-c2ccccc2Cl)cs1,0,0,-,0,0,-
COc1ccc(N(CC(=O)Nc2ccccc2F)S(=O)(=O)c2ccc(C)c([N+](=O)[O-])c2)cc1,0,0,0,0,0,0
CC(=O)Nc1ccc(S(=O)(=O)NCc2ccc3c(c2)cc(C)n3C)cc1,0,0,-,0,0,-
CCOC(=O)c1c(C)[nH]c(C(=O)COC(=O)CNC(=O)C2CCCCC2)c1C,0,29,-,0,0,-
COC(=O)CC1C(=O)NCCN1C(=S)NC(=O)c1sc2ccccc2c1Cl (stereo unspecified),0,0,0,0,0,0
Cc1sc(NC(=O)Cc2ccc3c(c2)OCO3)nc1-c1ccc2c(c1)CCN2C(=O)c1ccc(F)cc1,0,0,2623,0,0,0
COC(=O)Cn1c(=NC(=O)c2nc3ccccc3s2)sc2cc(S(C)(=O)=O)ccc21,0,0,0,0,0,0
CNC(=S)N1N=C(c2ccccc2)CC1c1ccc(OC)c(OC)c1 (stereo unspecified),0,0,0,0,0,2320
SMILES,PPARg SRC1 recr,PPARg SRC-3 ag,SRC3 TRFRET art,SRC2 TRFRET art,PPARg SRC-2 ag,SRC1 TRFRET art
O=C(COC(=O)c1ccccc1NC(=O)c1ccco1)NC1CC1,0,0,0,2060,0,0
O=C(Nc1nc2c(cc3c4c(cccc42)CC3)s1)c1ccccc1Cl,0,0,2115,1981,0,0
CCOc1cccc(C(=O)Nc2nc(-c3ccc(S(=O)(=O)N4CCOCC4)cc3)cs2)c1,0,0,-,2173,0,-
COc1ccc(-c2csc3nc(C)nc(N4CCN(c5ccc(C(C)=O)cc5)CC4)c23)cc1OC,0,0,2053,0,0,0
CO/C(N)=C(\C#N)N=Cc1ccccc1Cl,0,0,0,0,0,0
CC(C)C(=O)NC(=S)Nc1ccc(S(=O)(=O)Nc2nccs2)cc1,0,0,0,0,0,2318
N#CC1=C(N)OC2=C(CC/C2=C\c2ccc(F)cc2)C1c1ccc(F)cc1 (stereo unspecified),0,0,0,0,0,0
COc1ccc(OC)c2c1sc(=NC(=O)C(C)(C)C)n2C,0,32,-,4080,121,-
COc1cc(OC)c(NC(C)C(=O)N2CCCC2)cc1Cl (stereo unspecified),0,0,0,0,0,0
O=S(=O)(Nc1ccc(C(F)(F)F)cc1)c1cnc[nH]1,0,0,0,0,0,0
Cc1ccccc1OCC(=O)NC(=S)Nc1ccc2c3c(cccc13)CC2,0,0,-,0,0,-
CCCc1cc2c(cc1NC(=O)c1ccco1)OCO2,0,0,0,0,0,0
CC(C)Cc1nc2sc3c(NCc4ccco4)ncnc3c2c2c1COC(C)(C)C2,0,0,-,4130,106,-

# Compound activity (PubChem)
